From PubChem BioAssay (NCATS)
Records with an inconclusive call do not appear. Active and inactive are the calls of the source. The call rests on the fitted dose curve; in most records, active means well fitted inhibition curve with a large enough effect; inconclusive means small, poorly fitted or top-dose-only effect; inactive means no such curve, though single readings can be large or run the other way.

The compounds below were run on Zika virus NS2B-NS3 protease (linked construct) (assay: Primary screen NINDS Rhodamine qHTS for Zika virus inhibitors (AID 1347160; further: nearly all actives have a fitted effect of over 55% in size)). Settings: purified NS2B-NS3 protease, Rhodamine110 substrate fluorescence; series mostly up to 57.1 µM; activity change, negative = inhibition: at the top concentration.
Summary of the method: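 Kinetic fluorescence (Ex 480 nm, Em 540 nm) over 15 min with 1.5 microM Rhodamine110 peptide and 25 nM linked protease.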
On the % scale 0 is the no-effect control and ±100 the full control effect; potency means the concentration at half of the fitted maximal effect.

Row | Compound | activity change, negative = inhibition | outcome | Potency
1 | O=C(CC12CC3CC(CC(C3)C1)C2)Nc1cccc2nc(NCCNCCO)ccc12 | 190% (inactive) | – | –
2 | C[C@@H](NC(=O)c1ncnc(N)c1Cl)c1ncc(C(=O)Nc2cc(C(F)(F)F)c(Cl)cn2)s1 | – | inactive | –
3 | C[C@@H](N)c1ccc(C(=O)Nc2ccnc3[nH]ccc23)cc1 | – | inactive | –
4 | Cc1nc2c([nH]1)CCN(C(=O)c1ccc(NC(=O)c3ccccc3-c3ccccc3)cc1)c1ccccc1-2 | 50.5% (inactive) | – | –
5 | Fc1ccc(CNc2ncnc3ccc(F)cc23)cc1 | 13.1% (inactive) | – | –
6 | Cc1cc2c(cc1C1(c3ccc(C(=O)O)cn3)CC1)C(C)(C)CCC2(C)C | – | – | 14.1 µM (active)
7 | Cc1ccccc1C(C(=O)NC1CCCCC1)N(C(=O)CNc1ccc(C#N)cc1)c1cccc(F)c1 (configuration not stated) | 13% (inactive) | – | –
8 | CN1CCc2c(n(Cc3ccc(C(=O)NO)cc3)c3ccccc23)C1 | – | inactive | –
9 | COc1ccc(CCC(=O)Nc2nc3ccc(Cl)cc3s2)cc1OC | 35.3% (inactive) | – | –
10 | CCNC(=O)c1noc(-c2cc(C(C)C)c(O)cc2O)c1-c1ccc(CN2CCOCC2)cc1 | – | inactive | –
11 | CN1CCC(COc2cnc(-c3cccc(Cn4nc(-c5cccc(C#N)c5)ccc4=O)c3)nc2)CC1 | – | inactive | –
12 | CN1C(=O)C(Cc2c[nH]c3ccccc23)NC1=S (configuration not stated) | -2.57% [at 33.1 µM] (inactive) | – | –
13 | CCCCC(F)(F)[C@@]1(O)CC[C@H]2[C@H](CC(=O)[C@@H]2CCCCCCC(=O)O)O1 | 1.1% (inactive) | – | –
14 | O=C(CCCN1CCN(c2ccc(F)cc2)CC1)NC1c2ccccc2CSc2ccccc21 (configuration not stated) | 21.5% (inactive) | – | –
15 | Cc1cnc(-c2cc(N3CCN(C(=O)CCS(C)(=O)=O)CC3)ncc2Cl)c(C)c1 | 39.4% (inactive) | – | –
16 | O=C(Nc1ccc(OC(F)(F)F)cc1)c1sccc1NCc1ccnc2ccccc12 | -3.63% (inactive) | – | –
17 | C=CC(=O)Nc1cccc(Sc2nc(Nc3ccc(N4CCN(C)CC4)cc3)ncc2Cl)c1 | 227% (inactive) | – | –
18 | CCN1C[C@H](C)n2c(c(O)c3c(=O)n(Cc4ccc(F)c(Cl)c4)nc(C(=O)NC)c32)C1=O | – | – | inactive
19 | CC(C)(O)CC(=O)NCCn1ccc2ncnc(Nc3ccc(Oc4cccc(C(F)(F)F)c4)c(Cl)c3)c21 | -11.6% (inactive) | – | –

Row | Compound | activity change, negative = inhibition | outcome | Potency
20 | NC(=O)c1ccc(N(C(N)=O)c2c(F)cccc2F)nc1-c1ccc(F)cc1F | – | inactive | –
21 | Cn1cnc(-c2cc3nccc(Oc4ccc(NC(=S)NC(=O)Cc5ccccc5)cc4F)c3s2)c1 | 63.2% (inactive) | – | –
22 | O=C1C(c2c(O)[nH]c3ccccc23)=Nc2ccccc21 | 8.23% [at 33.1 µM] (inactive) | – | –
23 | COc1nccc(-c2c(-c3ccc(F)cc3)ncn2C2CCC(O)CC2)n1 (configuration not stated) | 13.4% (inactive) | – | –
24 | CCN1CCC(n2cc(CNc3cc(Cl)c4ncc(C#N)c(Nc5ccc(F)c(Cl)c5)c4c3)nn2)CC1 | 298% (inactive) | – | –
25 | C[C@@]1(C(=O)Nc2ccc(F)nc2)CCCN1c1nc(Nc2cc(C3CC3)[nH]n2)c2cccn2n1 | 8.71% (inactive) | – | –
26 | COc1cc2nccc(Oc3ccc(NC(=O)Nc4cc(C)on4)c(Cl)c3)c2cc1OC | 34.4% (inactive) | – | –
27 | O=C(O)CCNc1cc(N2CCc3ccccc3CC2)nc(-c2ccccn2)n1 | -4.33% [at 10.7 µM] (inactive) | – | –
28 | Cc1cnc(CNC(=O)c2c(=O)c3ccc(N4CCCN(C)CC4)nc3n3c2sc2ccccc23)cn1 | 6.93% [at 10.7 µM] (inactive) | – | –
29 | c1cc(OCCN2CCCCC2)cc(-c2n[nH]c3ccc(-c4ncn[nH]4)cc23)c1 | 55.8% (inactive) | – | –
30 | Cc1cnc(Nc2cccc(CN3CCOCC3)c2)nc1Nc1cccc(S(=O)(=O)NC(C)(C)C)c1 | -1.58% (inactive) | – | –
31 | Nc1ncnc2c1c(-c1cccc(OCc3ccccc3)c1)cn2C1CC(CN2CCC2)C1 (configuration not stated) | 534% (inactive) | – | –
32 | CS(=O)(=O)c1ccc(C2=C(c3ccccc3)C(=O)OC2)cc1 | 3.65% (inactive) | – | –
33 | Cc1ccc2c(c1)c1c(n2CCc2ccc(C)nc2)CCN(C)C1 | – | inactive | –
34 | c1ccc(-c2oc3ncnc(NC[C@@H]4CCCO4)c3c2-c2ccccc2)cc1 | 5.56% (inactive) | – | –
35 | CN(C)c1nc(Cc2ccc(NC(=O)c3ccc(C(F)(F)F)cc3)cc2)nc(N(C)C)c1CC(=O)O | 11.9% (inactive) | – | –
36 | CNC(=O)c1c(-c2ccc(F)cc2)oc2cc(N(CCO)S(C)(=O)=O)c(C3CC3)cc12 | -12.5% (inactive) | – | –
37 | CCN(CCO)CCCOc1ccc2c(Nc3cc(CC(=O)Nc4cccc(F)c4)[nH]n3)ncnc2c1 | 51.9% (inactive) | – | –
